D2 PAM-1 – positive allosteric modulators of human D2 dopamine receptor; potentiation, % (no concentration beside the values); DiscoveRx D2 beta-arrestin cells, luminescence, 90 min; 100% = 57 uM dopamine signal; AID 624464; hit rate 0.23% among 360,000; in the data active means potentiation above about 50%; inconclusive means mostly about 30% to 49%
Target sequence (P14416 whole entry, looked up): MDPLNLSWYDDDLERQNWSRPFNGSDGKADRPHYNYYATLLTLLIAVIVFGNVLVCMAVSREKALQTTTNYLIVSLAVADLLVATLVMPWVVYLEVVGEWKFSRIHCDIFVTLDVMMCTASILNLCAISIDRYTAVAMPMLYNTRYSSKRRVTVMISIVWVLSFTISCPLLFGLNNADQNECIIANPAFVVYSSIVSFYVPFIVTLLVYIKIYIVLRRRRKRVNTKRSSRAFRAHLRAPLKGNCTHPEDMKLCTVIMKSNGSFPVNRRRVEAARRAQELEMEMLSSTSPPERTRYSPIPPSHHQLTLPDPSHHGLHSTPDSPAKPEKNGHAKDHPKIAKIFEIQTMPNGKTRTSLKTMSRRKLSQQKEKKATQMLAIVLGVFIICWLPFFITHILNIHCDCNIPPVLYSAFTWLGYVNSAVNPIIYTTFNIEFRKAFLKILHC
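D2 cells co-treated with compound plus 50 nM dopamine (EC20) for 90 min at 37 deg C to detect potentiation. Beta-arrestin recruitment was read as enzyme-fragment luminescence after 1 h at ambient temperature. Full response was set by 57 uM dopamine.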
D2 antag – antagonizes the human D2 dopamine receptor. P14416. HEK293 TREx D2 cells, calcium flux, dopamine EC80. inhibition, % at 10 µM. hit rate 2% among 340,000. AID 485344; in the data active means inhibition above about 30%; inactive means below that, where a call was filed; further: 0% is about no effect
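Read-out: kinetic calcium fluorescence (1 cycle/s) in inducible HEK293 T-REx D2 cells after an EC80 dopamine addition that followed 180 s compound preincubation. Loss of the dopamine response indicates antagonism.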
D2 ag-1 – activates the human D2 dopamine receptor; hit rate 0.53% among 340,000; HEK293 T-REx D2 cells, calcium flux agonist mode; activation, % at 2 µM;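 active means activation over 3 SD above normal in the single-dose calcium agonist read, cut at about 30% in these data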; further: 0% is about no effect
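HEK293 Trex D2 cells, tetracycline-induced, o/n 30 C 5% CO2; no-wash Ca dye, RT 30–90 min; 10-cycle baseline, 23 nl cpd added, kinetic Ca read 180 s; agonist hits = positive Ca response.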
D2 PAM-2 – positive allosteric modulators of human D2 dopamine receptor; P14416; HEK293 T-REx D2, calcium flux, EC20 dopamine potentiation; potentiation, % at 10 µM; hit rate 0.34% among 340,000;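 active means potentiation over 3 SD above the plate norm, cut at about 30% in these data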; further: 0% is about no effect
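Tetracycline-induced Hek293 Trex D2 cells, force-coupled to calcium, loaded with no-wash calcium dye. Compound added with 180 s kinetic read for agonism, then EC20 dopamine and a further 180 s read for potentiation.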
D2 ag-2 – agonists of human D2 dopamine receptor (beta-arrestin). P14416. DiscoveRx PathHunter D2 beta-arrestin, luminescence, 90 min; 100% = 57 uM dopamine signal. activation, % (concentration not given with the values). hit rate 0.084% among 360,000; in the data active means activation above about 40%; inconclusive means between about 15% and that limit
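Agonist mode: compounds alone added to overnight-plated D2 PathHunter cells for 90 min at 37 C, with 57 uM final dopamine (EC100) defining full response. Beta-arrestin recruitment detected by chemiluminescent reagent, read after 1 h at ambient temperature.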
The depositor's hits bear a star; ? = inconclusive; . = no result shown. In the library only some 2.4% were active in any assay of this set; here they are far more common.

SMILES | D2 PAM-1 | D2 antag | D2 ag-1 | D2 PAM-2 | D2 ag-2
CCn1c(SCc2ccc([N+](=O)[O-])cc2)nnc1C(C)NC(=O)c1ccc(C)cc1 (stereo not given) | -7 | -5 | 0 | -5 | -1
Fc1cccc(CN2CCC(Cc3ccccc3)CC2)c1 | -66 | 56* | -4 | 1 | 1
CN(Cc1ccccc1)C(=O)c1cc(-c2cccc(Cl)c2)on1 | . | . | 1 | 5 | .
O=C(NCc1ccccc1)c1onc(CSc2ccccc2)c1C(=O)NCC1CC1 | -10 | 39* | 3 | -9 | -6
COC(=O)CN1C(=O)COc2ccc(S(=O)(=O)N3CCOCC3)cc21 | 0 | 46* | 1 | 6 | -1
CC(=O)c1ccc(NC(=O)[C@@H]2CCCN2C2=NS(=O)(=O)c3ccccc32)cc1 | -3 | 37* | 0 | 14 | 1
O=C(Nc1nncs1)c1ccc2c(c1)OCO2 | -2 | -3 | 0 | -3 | -4
CCOc1cc(C)c(Cl)cc1S(=O)(=O)N(C)C | -3 | 49* | 0 | 7 | 0
CC1Oc2ccccc2N(CC(=O)NC2CC2)C1=O (stereo not given) | -4 | 33* | 1 | . | 3
Cc1[nH]c2ccccc2c1C1C(c2ccccc2)=NN=C(C(C)C)N1O (stereo not given) | 12 | 6 | 0 | 31* | 1
Cc1ccc2c(CC(=O)N3CCN(c4cccc(Cl)c4)CC3)coc2c1C | . | . | 0 | -2 | .
C/C=C(/C)C(=O)OC1CC(C)(C)C[C@H]2C3=CC[C@@H]4[C@@]5(C)CCC(O[C@@H]6O[C@@H](C(=O)O)[C@@H](O)C(O[C@@H]7OC[C@H](O)[C@@H](O)[C@@H]7O[C@@H]7OC(CO)C(O)[C@@H](O)[C@@H]7O)C6O[C@@H]6OC(CO)C(O)C(O)C6O)[C@@](C)(CO)[C@@H]5CC[C@]4(C)[C@]3(C)CC(O)[C@@]12CO (stereo not given in full) | -21 | . | . | . | 13
CCc1ccccc1NC(=S)NC1CC2CCC(C1)N2Cc1ccc(F)cc1 (stereo not given) | -6 | 78* | 1 | -28 | 0
CCOC(CNC(=O)c1cc(C)nn1-c1ccccc1)OCC | -6 | 19 | 0 | 3 | 2
C=C1CCN([C@@H](CC(C)C)C(=O)N2CCOCC2)S(=O)(=O)c2ccccc21 | -10 | . | . | . | -1
CCc1ccc(-c2cn(C3CCCCC3)c(=S)[nH]2)cc1 | -9 | -8 | 0 | 2 | 5
C/C(=N\OCc1cccc(C(=O)O)c1)c1ccc(Cl)cc1 | 0 | 56* | 0 | 8 | -1
CC1(C)CC[C@]2(C(=O)n3ccnc3)CC[C@]3(C)[C@H](C(=O)C=C4[C@@]5(C)C=C(C#N)C(=O)C(C)(C)[C@@H]5CC[C@]43C)[C@@H]2C1 | -11 | . | . | . | 2
CC(=O)Nc1ccc(S(=O)(=O)c2ccc([N+](=O)[O-])cc2)cc1 | -3 | -2 | 0 | -1 | 53*
COc1ccc(C2CC(=O)c3cc(-c4nc(-c5cccc([N+](=O)[O-])c5)cs4)c(=O)n(-c4ccc(F)cc4)c3C2)cc1 (stereo not given) | . | . | 1 | . | .
COc1ccc(NC(=O)N(C2CCCCC2)C2CCN(C(C)C)CC2)c(OC)c1 | 11 | 50* | 1 | . | 1
CCN1CCc2c(sc(NC(=O)c3ccc(S(=O)(=O)N(CC)c4ccccc4)cc3)c2C(N)=O)C1 | -9 | 9 | 52* | -6 | 1
COC(=O)c1cc(NC(=O)CC2SCCNC2=O)cc(C(=O)OC)c1 (stereo not given) | -1 | 35* | 0 | 3 | 4
CS(=O)(=O)NCCNC(=O)c1cc(OCC(F)(F)F)ccc1OCC(F)(F)F | -1 | 31* | 0 | -3 | -3
Cc1nnc(SCC(=O)NCCN2C(=O)CSC2=O)n1-c1ccccc1 | 4 | 47* | 0 | 5 | 0
COCc1nc(-c2ccc(-c3ccccc3)nc2OC)no1 | -4 | 42* | 0 | 5 | -1
CCOC(=O)C1CCCN(C(=O)Cn2ncc3c4ccccc4n(Cc4ccc(F)cc4)c3c2=O)C1 (stereo not given) | . | . | 2 | 21 | .
Cc1ccc(C(=O)Nc2cc(C(F)(F)F)ccc2-n2cncn2)o1 | 3 | 2 | 0 | 0 | -4
O=C(Cn1ncc2c(Cl)cccc21)NCc1cccc(Br)c1 | . | . | -1 | 5 | .
CN=c1scc(-c2ccccc2F)n1/N=C/c1ccc(O)c(O)c1O | 173* | 0 | 0 | 2 | 180*

Screens as filed in PubChem.
